Measured values taken from PubChem BioAssay (NCI).
About 79,000 compounds went through this panel and 15% of them were active in at least one assay; those are over-represented in the sample as a whole. Calls of active or inactive are those of the source. Rule as the data show it: active = growth inhibition above about 70%; inactive = the rest.

Columns and labels:
[1] = NCI Yeast Anticancer Drug Screen. Data for the rad52 strain (AID 147);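 also: 0% = growth of vehicle-treated control cultures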; details: S. cerevisiae rad52 mutant growth inhibition, active compounds read high
How it was run: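 Genetically altered yeast (DNA damage repair defect) treated with compound; inhibition calculated relative to vehicle.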

[2] = NCI Yeast Anticancer Drug Screen. Data for the wt1 strain (AID 149);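 also: 0% = growth of vehicle-treated wt1 cultures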; details: S. cerevisiae wt1 strain (SPY 50644) growth inhibition, active compounds read high
How it was run: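 Using yeast strain wt1, compound-induced growth inhibition was determined against vehicle-treated cultures.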

[3] = NCI Yeast Anticancer Drug Screen. Data for the rad50EPP+ strain (AID 151);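 also: 0% = growth of vehicle-treated control cultures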; details: S. cerevisiae rad50 mutant strain, active compounds read high
How it was run: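 Strain rad50EPP+; compound exposure; % growth inhibition vs vehicle.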

[4] = NCI Yeast Anticancer Drug Screen. Data for the mgt1 strain (AID 153); details: S. cerevisiae mgt1 mutant growth inhibition, active compounds read high
How it was run: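 Read-out: yeast growth inhibition vs vehicle control. Strain mgt1, drawn from a panel altered in DNA damage repair or cell cycle control.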

[5] = NCI Yeast Anticancer Drug Screen. Data for the rad50 strain (AID 155);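 also: 0% = growth of vehicle-only cultures of the same strain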; details: S. cerevisiae rad50 strain growth inhibition, active compounds read high
How it was run: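 Relative growth inhibition (compound vs vehicle) was measured in yeast with a defined repair-gene alteration.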

[6] = NCI Yeast Anticancer Drug Screen. Data for the mec2-1 strain (AID 157); details: S. cerevisiae mec2-1 strain, active compounds read high
How it was run: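 Cells of the genetically defined mec2-1 yeast strain are incubated with test compound. Inhibition of growth is calculated against vehicle-treated controls.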

[7] = NCI Yeast Anticancer Drug Screen. Data for the sgs1 mgt1 strain (AID 161);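 also: 0% = growth of cultures given vehicle only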; details: S. cerevisiae sgs1 mgt1 strain, active compounds read high
How it was run: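 Test agents were incubated with a DNA-repair-mutant yeast strain. Growth was then read and compared against vehicle-treated controls.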

[8] = NCI Yeast Anticancer Drug Screen. Data for the CLN2oe strain (AID 163);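 also: 0% = growth of vehicle-only control cultures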; details: S. cerevisiae CLN2oe strain, active compounds read high
How it was run: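 Strain altered in cell-cycle control, incubated with compound; growth compared to solvent-treated controls.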

[9] = NCI Yeast Anticancer Drug Screen. Data for the cln2 rad14 strain (AID 165);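 also: 0% = growth equal to vehicle treated cultures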; details: S. cerevisiae cln2 rad14 strain, active compounds read high
How it was run: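 The screen exposed genetically defined yeast (cln2 rad14) to test compounds and scored growth inhibition relative to vehicle-treated controls.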

[10] = NCI Yeast Anticancer Drug Screen. Data for the bub3 strain (AID 167); details: S. cerevisiae bub3 mutant strain, active compounds read high
How it was run: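 Screening used yeast with an engineered genetic alteration affecting cell cycle control. Compound-exposed cultures were compared with vehicle cultures, and reduced growth was taken as inhibition.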

[11] = NCI Yeast Anticancer Drug Screen. Data for the wt2 strain (AID 169);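 also: 0% = growth of vehicle-treated yeast cultures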; details: S. cerevisiae wt2 strain growth inhibition, active compounds read high
How it was run: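 Steps: yeast strain treated with compound; growth recorded; inhibition calculated relative to cultures given vehicle alone.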

[12] = NCI Yeast Anticancer Drug Screen. Data for the mlh1 strain (AID 171);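 also: 0% = growth of vehicle-treated control cultures of the same strain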; details: S. cerevisiae mlh1 strain growth inhibition, active compounds read high
How it was run: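 Yeast screen: mutant strain plus compound, growth scored against vehicle control wells.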

[13] = NCI Yeast Anticancer Drug Screen. Data for the sgs1 strain (AID 173);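 also: 0% = growth of vehicle-only control cultures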; details: S. cerevisiae sgs1 mutant, active compounds read high
How it was run: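 Inhibition of yeast growth served as the measure. The mutant strain was treated with each compound, and growth was normalised to cultures receiving vehicle alone.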

[14] = NCI Yeast Anticancer Drug Screen. Data for the mlh1 rad18 strain (AID 175); details: S. cerevisiae mlh1 rad18 strain growth inhibition, active compounds read high
How it was run: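 Compound-treated yeast growth, normalised to vehicle controls. Strain bears defined DNA repair mutations.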

[15] = NCI Yeast Anticancer Drug Screen. Data for the rad18 strain (AID 177); details: S. cerevisiae rad18 mutant growth inhibition, active compounds read high
How it was run: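 Inhibition values reflect reduced yeast growth compared with vehicle-treated controls, using a strain engineered with a DNA damage repair defect.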

[16] = NCI Yeast Anticancer Drug Screen. Data for the rad14 strain (AID 159);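 also: 0% = growth of vehicle-treated control cultures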; details: S. cerevisiae rad14 strain growth inhibition, active compounds read high
How it was run: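 Screen for anticancer potential: a yeast strain altered in DNA damage repair is grown with compound, and reduced growth is quantified against vehicle controls.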

[17] = at 5.0 µM (retest, dose inferred, filed as 0.5)
[18] = at 50.0 µM (retest, dose inferred, filed as 5.0)

Measured: growth inhibition

CCCCCCCCCCCCCCCCP(=O)(O)OCC(N)C(=O)O (stereo unspecified)
inactive: [1]; at 1.2 µM -5% | [1]; at 3.7 µM -40% | [1]; at 11.0 µM -38% | [1]; at 33.0 µM -15% | [2]; at 1.2 µM -38% | [2]; at 3.7 µM -46% | [2]; at 11.0 µM -46% | [2]; at 33.0 µM -31% | [3]; at 1.2 µM 0% | [3]; at 3.7 µM -5% | [3]; at 11.0 µM 5% | [3]; at 33.0 µM 20% | [3]; at 100.0 µM 69% | [4]; at 1.2 µM 15% | [4]; at 3.7 µM 21% | [4]; at 11.0 µM 7% | [4]; at 33.0 µM 43% | [5]; at 1.2 µM -14% | [5]; at 3.7 µM -14% | [5]; [17] -19% | [5]; at 11.0 µM -39% | [5]; at 33.0 µM 6% | [5]; [18] 46% | [5]; at 50.0 µM 66.9% | [6]; at 1.2 µM -22% | [6]; at 3.7 µM -24% | [6]; [17] -11% | [6]; at 11.0 µM -25% | [6]; at 33.0 µM -20% | [6]; [18] 3% | [6]; at 50.0 µM 58.8% | [7]; [17] -11% | [7]; [18] 39% | [8]; at 1.2 µM 1% | [8]; at 3.7 µM -3% | [8]; at 11.0 µM 0% | [8]; at 33.0 µM -6% | [8]; at 100.0 µM -8% | [9]; [17] 23% | [9]; [18] 7% | [9]; at 50.0 µM 60.9% | [10]; at 1.2 µM -1% | [10]; at 3.7 µM 1% | [10]; [17] -9% | [10]; at 11.0 µM 0% | [10]; at 33.0 µM -1% | [10]; [18] -8% | [10]; at 50.0 µM 60.1% | [10]; at 100.0 µM -13% | [11]; at 1.2 µM -1% | [11]; at 3.7 µM -2% | [11]; at 11.0 µM -4% | [11]; at 33.0 µM -2% | [11]; at 100.0 µM -3% | [12]; at 1.2 µM -18% | [12]; at 3.7 µM -26% | [12]; at 11.0 µM -53% | [12]; at 33.0 µM 20% | [13]; at 1.2 µM -31% | [13]; at 3.7 µM -58% | [13]; at 11.0 µM -44% | [13]; at 33.0 µM 18% | [14]; [17] -34% | [14]; [18] 29% | [15]; at 1.2 µM -3% | [15]; at 3.7 µM -8% | [15]; at 11.0 µM -10% | [15]; at 33.0 µM 14%
active: [1]; at 100.0 µM 95% | [2]; at 100.0 µM 97% | [4]; at 100.0 µM 97% | [5]; at 100.0 µM 96% | [6]; at 100.0 µM 96% | [7]; at 50.0 µM 93.5% | [12]; at 100.0 µM 96% | [13]; at 100.0 µM 95% | [14]; at 50.0 µM 73.9% | [15]; at 100.0 µM 97%

CC(Cc1ccccc1)N(C)Cc1nc(C2CCC([N+](=O)[O-])O2)no1 (stereo unspecified)
inactive: [1]; at 1.2 µM 6% | [1]; at 3.7 µM 14% | [1]; at 11.0 µM 22% | [1]; at 33.0 µM 53% | [2]; at 1.2 µM -1% | [2]; at 3.7 µM 0% | [2]; at 11.0 µM 2% | [2]; at 33.0 µM 3% | [2]; at 100.0 µM 8% | [4]; at 1.2 µM 1% | [4]; at 3.7 µM -1% | [4]; at 11.0 µM 13% | [4]; at 33.0 µM 25% | [4]; at 100.0 µM 49% | [5]; at 1.2 µM 4% | [5]; at 3.7 µM 10% | [5]; [17] 17% | [5]; at 11.0 µM 10% | [5]; at 33.0 µM 46% | [6]; at 1.2 µM 4% | [6]; at 3.7 µM 2% | [6]; [17] 18% | [6]; at 11.0 µM 4% | [6]; at 33.0 µM 17% | [6]; at 50.0 µM 66% | [6]; at 100.0 µM 33% | [16]; at 1.2 µM 5% | [16]; at 3.7 µM 14% | [16]; at 11.0 µM 45% | [7]; [17] 35% | [8]; at 1.2 µM -1% | [8]; at 3.7 µM 1% | [8]; at 11.0 µM 8% | [8]; at 33.0 µM 48% | [9]; [17] 5% | [10]; at 1.2 µM 0% | [10]; at 3.7 µM 9% | [10]; [17] -16% | [10]; at 11.0 µM 20% | [10]; at 33.0 µM 54% | [11]; at 1.2 µM 0% | [11]; at 3.7 µM 3% | [11]; at 11.0 µM 9% | [11]; at 33.0 µM 27% | [11]; at 100.0 µM 34% | [12]; at 1.2 µM -1% | [12]; at 3.7 µM -3% | [12]; at 11.0 µM 2% | [12]; at 33.0 µM 14% | [12]; at 100.0 µM 17% | [13]; at 1.2 µM -26% | [13]; at 3.7 µM 5% | [13]; at 11.0 µM 20% | [13]; at 33.0 µM 50% | [13]; at 100.0 µM 67% | [14]; [17] 47% | [15]; at 1.2 µM 14% | [15]; at 3.7 µM 36% | [15]; at 11.0 µM 69%
active: [1]; at 100.0 µM 84% | [5]; [18] 95% | [5]; at 50.0 µM 84.7% | [5]; at 100.0 µM 81% | [6]; [18] 98% | [16]; at 33.0 µM 70% | [16]; at 100.0 µM 93% | [7]; [18] 99% | [7]; at 50.0 µM 85.3% | [8]; at 100.0 µM 93% | [9]; [18] 94% | [9]; at 50.0 µM 88% | [10]; [18] 100% | [10]; at 50.0 µM 90% | [10]; at 100.0 µM 79% | [14]; [18] 97% | [14]; at 50.0 µM 80.2% | [15]; at 33.0 µM 86% | [15]; at 100.0 µM 95%

C[N+](CCCl)(CCCl)Cc1cccc2cccc([N+](=O)[O-])c12
inactive: [2]; at 1.2 µM 31% | [2]; at 3.7 µM 9% | [2]; at 11.0 µM 31% | [2]; at 33.0 µM 28% | [2]; at 100.0 µM 39% | [3]; at 1.2 µM 20% | [3]; at 3.7 µM 35% | [4]; at 1.2 µM 3% | [4]; at 3.7 µM 6% | [4]; at 11.0 µM -15% | [4]; at 33.0 µM -5% | [4]; at 100.0 µM 9% | [5]; at 1.2 µM 26% | [5]; at 3.7 µM 44% | [5]; [17] 37% | [5]; at 11.0 µM 67% | [6]; at 1.2 µM -4% | [6]; at 3.7 µM 10% | [6]; [17] 1% | [6]; at 11.0 µM 10% | [6]; at 33.0 µM 44% | [6]; [18] 56% | [6]; at 50.0 µM 47%
active: [3]; at 11.0 µM 80% | [3]; at 33.0 µM 95% | [3]; at 100.0 µM 96% | [5]; at 33.0 µM 90% | [5]; [18] 85% | [5]; at 50.0 µM 80.1% | [5]; at 100.0 µM 94%
